Vif-A3G inh = qHTS for Inhibitors of Vif-A3G Interactions: qHTS; DNA dC->dU-editing enzyme APOBEC-3G (Homo sapiens), Q9HC16; HeLa A3G-eYFP + Vif (tagged APOBEC3G with the HIV-1 protein that degrades it), YFP fluorescence, overnight; Potency, µM (series often up to 46.1 µM), for the others: at the highest dose activity, negative = active, hits mostly inhibitors; 410,000 compounds, 0.076% hits; AID 602310, 2012; note: potency is the fitted concentration of half-maximal effect; % is set by controls: 0 for no effect and ±100 for the full control effect; nearly all actives have a fitted effect of over 60% in size
Target sequence (Q9HC16 whole entry, looked up): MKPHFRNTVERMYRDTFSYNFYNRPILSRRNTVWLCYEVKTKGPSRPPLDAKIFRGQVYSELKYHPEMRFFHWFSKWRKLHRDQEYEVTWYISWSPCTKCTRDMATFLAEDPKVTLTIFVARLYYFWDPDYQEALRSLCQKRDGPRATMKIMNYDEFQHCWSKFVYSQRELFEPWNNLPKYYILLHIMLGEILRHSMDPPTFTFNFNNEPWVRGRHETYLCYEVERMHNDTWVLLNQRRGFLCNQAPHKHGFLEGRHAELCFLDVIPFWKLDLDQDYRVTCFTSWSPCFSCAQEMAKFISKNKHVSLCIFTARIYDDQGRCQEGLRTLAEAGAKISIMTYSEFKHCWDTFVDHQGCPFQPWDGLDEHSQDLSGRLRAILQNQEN
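HeLa cells stably expressing Vif and C-terminally eYFP-tagged A3G, seeded overnight at 37 deg C, then exposed to compound by pintool overnight at 37 deg C. Rise in yellow fluorescence (Ex 488/Em 500-530, Acumen) marks blocked Vif-driven A3G degradation.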
Giardia kill = Small Molecules that selectively kill Giardia lamblia: qHTS. 340,000 compounds, 0.15% hits. activity change, % at 7.66 µM, hits read low. Giardia lamblia trophozoite viability; in the data active = activity change below about -80%; inconclusive = between about -30% and that limit;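 note: parasites exposed to compound for two days anaerobically before the ATP read; % is set by controls: 0 for no effect and ±100 for the full control effect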
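Trophozoites 100 cells/well + cpd; 48 hrs, 37 deg C, anaerobic. ATPLite 1-Step added, 15-30 min RT, luminescence read (ATP-based viability).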
MCF10A rereplic = A quantitative high throughput screen for small molecules that induce DNA re-replication in MCF 10a normal breast cells; MCF 10A DNA re-replication, Hoechst nuclear intensity, 48 h; Potency, µM (series often up to 46.1 µM), inactives show at the highest dose activity, positive = re-replication, most hits filed as activators; 350,000 compounds, 2.9% hits; note: potency is the fitted concentration of half-maximal effect; % of control where 0% means no effect; nearly all actives have a fitted effect of over 50% in size
IL-1B inflam inh = qHTS for Inhibitors of Inflammasome Signaling: IL-1-beta AlphaLISA Primary Screen | 360,000 compounds, 4.7% hits | THP-1 LPS/ATP IL-1B secretion, AlphaLISA, 16 h; stronger effect = lower value | activity change, % at 57.5 µM | AID 743279, 2014; in the data active = activity change below about -50%; inconclusive = mostly about -30% to -49%; note: % is set by controls: 0 for no effect and ±100 for the full control effect
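THP-1 cells pretreated 1 hr with compounds (up to 57.5 uM final), then stimulated with LPS (250 ng/mL final) plus ATP (1.25 mM final); secreted IL-1B measured by AlphaLISA after 16 hr, decreased signal indicating inhibition.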
Vif-A3F inh = qHTS for Inhibitors of Vif-A3F Interactions: qHTS; HeLa A3F-eYFP + Vif (tagged APOBEC3F with the HIV-1 protein that degrades it), YFP fluorescence increase; Potency, µM (highest dose often 46.1 µM), inactives show at the top dose activity, negative = active; 390,000 compounds, 0.2% hits; note: potency is the fitted concentration of half-maximal effect; % of control where 0% means no effect; nearly all actives have a fitted effect of over 65% in size
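Fluorescence increase (Ex 488/Em 500-530) after overnight compound treatment at 37 deg C flags inhibition of Vif-driven A3F-eYFP loss in stable HeLa A3F-eYFP/Vif cells seeded overnight beforehand.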
SW480 rereplic = A quantitative high throughput screen for small molecules that induce DNA re-replication in SW480 colon adenocarcinoma cells | 340,000 compounds, 1.8% hits | SW480 DNA re-replication, Hoechst DNA content imaging, 48 h | Potency, µM (titrated, usually from 46.1 µM), for inactives: top-dose re-replication activation, most hits filed as activators; note: potency is the fitted concentration of half-maximal effect; % of control where 0% means no effect; nearly all actives have a fitted effect of over 55% in size
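Image-based DNA-content assay: after two days of treatment, nuclei were labelled with the DNA dye Hoechst and imaged, and hits were compounds raising the count of nuclei showing high fluorescence intensity.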
* hit, by the source's call; ? = inconclusive; . = no result given. A selection: hits, their analogues and other compounds. The true share with any hit is near 6.9%. Unless noted, calls come from the whole dose curve; as a rule, active = well fitted curve in the direction sought with a large enough effect; inconclusive = small, poorly fitted or top-dose-only effect, or another doubt; inactive = no such curve, though single readings can be large; an effect the other way counts as inactive or inconclusive.

SMILES | Vif-A3G inh | Giardia kill | MCF10A rereplic | IL-1B inflam inh | Vif-A3F inh | SW480 rereplic
O=C1C(Cl)=C(Nc2ccc3cn[nH]c3c2)C(=O)c2ccccc21 | 10.8% | -0.9 | 0.581µM* | -99.2* | -13.7% | 2.31µM*
Cc1cc(C)c2ccc3c(C)c(C)nc3c2[nH]1 | -14.1% | -9.0 | 20.6µM* | -0.8 | -28.4% | ?
O=C(NC(=S)NNC(=O)c1ccccc1O)c1ccccc1 | 4.8% | -22.7 | 29.8% | 47.2 | 7.4% | 14.6µM*
O=C1N/C(=C/c2ccsc2)C(=O)N1c1ccccc1 | -8.4% | -20.0 | 3.7% | -53.5* | -5.0% | 5.5%
O=S(=O)(c1ccc2c(c1)OCCO2)N1CCN(c2nc(-c3ccccc3)nc3ccccc23)CC1 | . | 4.8 | . | . | . | .
CNS(=O)(=O)c1cn(CC(=O)Nc2ccc(OC)cc2OC)cc1S(=O)(=O)NC | 0.3% | . | . | . | -13.2% | .
COc1ccc(SCC(CC(C)C)N2CCN(C)CCC2=O)cc1 (configuration not stated) | -1.2% | 20.9 | . | . | . | .
Cc1ccc(C)c(NC(=O)Cn2c(=O)n(Cc3ccc4c(c3)OCO4)c(=O)c3oc4ccccc4c32)c1 | 2.8% | . | . | . | -6.0% | .
Cc1ccc2nc(SCC(=O)Nc3cccnc3Cl)[nH]c2c1 | -3.9% | -2.1 | ? | -7.8 | 3.6% | -1.1%
COC(=O)c1ccc(NC(=O)COc2ccc3c(c2)OCO3)cc1 | 0.4% | -1.2 | -1.2% | 1.5 | -6.2% | 0.411µM*
COc1ccc(-c2cn3nc(SCC(=O)NC4CCCCC4)ccc3n2)cc1 | -3.9% | -1.6 | 3.66µM* | 25.1 | -6.7% | 8.2µM*
CCN(CC)CCNC(=O)/C(=C/c1cn(CC)c2ccccc12)NC(=O)c1cc(OC)c(OC)c(OC)c1 | 2.2% | -21.0 | 0.651µM* | 1.7 | 1.4% | -21.5%
CCc1ccc(NC(=O)CC2C(=O)N(c3ccc(Cl)cc3)C(=O)N2Cc2ccco2)cc1 (configuration not stated) | -6.6% | . | . | . | 0.4% | .
COc1cc(/C=N/NC(=O)NC23CC4CC(CC(C4)C2)C3)ccc1O | 2.4% | 12.9 | 4.1% | ? | -2.5% | -4.5%
COc1cc(-c2cc(OC)c(O)c(OC)c2)cc(OC)c1O | ? | -12.5 | ? | -23.7 | ? | 23.1µM*
CCn1c2ccccc2c2nc3ccccc3nc21 | -0.4% | -10.0 | 13µM* | -12.2 | -1.8% | 13.5%
CC(C)(C)C1CCc2onc(C(=O)Nc3sc4c(c3C#N)CCCC4)c2C1 (configuration not stated) | -2.0% | . | . | . | -0.1% | .
O=C(O)c1cc(-c2ccccc2)nn1Cc1ccccc1 | -2.6% | . | . | . | 0.7% | .
COc1cccc(CN2C(=O)c3cccc(N)c3C2=O)c1 | 0.8% | 2.6 | 18.4µM* | 4.8 | 4.9% | ?
C=CCSc1nnc(C)c(/C=C/Nc2ccc(Cl)cc2)n1 | ? | 6.1 | 20.6µM* | 38.2 | 25.1µM* | ?
NC(=S)N/N=C/c1ccc(-c2cccc([N+](=O)[O-])c2)o1 | -4.2% | 1.3 | ? | -5.3 | ? | -2.2%
Cc1ccc(S(=O)(=O)CCC(=O)c2ccc(O)cc2O)cc1 | -21.1% | -17.6 | 18.4µM* | -8.4 | 1.6% | ?
COc1ccc(CNC(=O)c2cc3c(=O)n4cccc(C)c4nc3n(CC3CCCO3)c2=N)cc1 (configuration not stated) | -0.6% | -14.9 | 8.2µM* | 20.1 | 3.7% | 4.11µM*
COc1ccc(CC(N)c2csc(NC(=O)Nc3ccc(OC)cc3)n2)cc1 (configuration not stated) | -4.6% | . | . | -50.4* | . | .
CN(C)c1ccc(C(C(=O)NCC2CCCO2)N(C(=O)c2snc(C(N)=O)c2N)c2ccccc2)cc1 (configuration not stated) | 0.2% | 21.8 | ? | -2.8 | -0.8% | -19.3%
SMILES | Vif-A3G inh | Giardia kill | MCF10A rereplic | IL-1B inflam inh | Vif-A3F inh | SW480 rereplic
COc1ccc2[nH]c3c(c2c1)CCNC3c1ccc([N+](=O)[O-])o1 (configuration not stated) | ? | -28.8 | 6.3% | -15.4 | 25.1µM* | 15.2%
Cc1cc(C(=O)Nc2sc3c(c2C#N)CCC3)no1 | ? | -4.8 | 8.2µM* | 0.0 | -3.9% | ?
COC(=O)c1ccc2nc(Nc3nc4ccc(F)cc4s3)sc2c1 | ? | -11.0 | ? | 19.9 | -19.4% | ?
COc1ccccc1C(=O)Nc1ccc(C(=O)OCc2cc(=O)n3ccsc3n2)cc1 | -1.8% | . | . | . | 0.1% | .
Cc1ccc(NC(=O)c2ccc3c(c2)nnn3C)cc1 | -6.4% | -8.7 | 11.0% | -9.3 | 0.3% | -5.8%
Cc1ccc(Sc2nnc(-c3ccccc3)cc2C#N)cc1 | -1.7% | -1.7 | 1.3% | -1.1 | -1.3% | -3.1%
O=C1CC(N2CCN(Cc3ccc(Cl)cc3)CC2)C(=O)N1CCc1ccccc1 (configuration not stated) | 3.8% | -1.5 | 6.7% | 20.5 | -23.5% | 5.9%
Cc1ccccc1OCC(O)Cn1c2ccccc2c2ccccc21 (configuration not stated) | -6.3% | -11.4 | -7.4% | -84.9* | -11.2% | 23.1µM*
CCC(C(=O)NCc1ccc2c(c1)CCN2C(=O)c1ccc(F)cc1)c1ccccc1 (configuration not stated) | -1.1% | . | . | . | 0.1% | .
CCC(Sc1nc(-c2ccccc2F)nc2c1Cc1c(CO)cnc(C)c1O2)C(=O)Nc1cc(C)ccc1C (configuration not stated) | -4.2% | . | . | . | -2.9% | .
CCOC(=O)C1=C(N)Oc2cc(O)ccc2C1c1cccc(Cl)c1 (configuration not stated) | -24.1% | -5.0 | 5.8µM* | 5.1 | -1.4% | ?
COc1cc(Cl)cc(/C=N\NC(=O)c2ccc3c(c2)OCO3)c1O | -10.4% | . | . | 104.2 | -20.3% | .
C[C@H](CO)N1C[C@H](C)[C@@H](CN(C)S(=O)(=O)c2cccs2)Oc2ccc(NC(=O)Nc3ccc4c(c3)OCO4)cc2C1=O | -11.5% | -11.4 | -2.9% | ? | -0.2% | -3.4%
CN(C)c1ccc(CNC(=O)CN2CCSc3ccc(S(=O)(=O)N(C)C)cc32)cc1 | -1.5% | . | . | . | 4.4% | .
CC(=O)N1CCCc2cc(S(=O)(=O)N3CCC(C(=O)NCc4cccc(C)c4)CC3)ccc21 | 3.2% | . | . | . | -5.1% | .
CCc1c(C)sc2c1CCN(Cc1ccccc1)C2c1ccccc1 (configuration not stated) | -0.9% | . | . | . | 3.8% | .
COc1ccc(CN([C@H](CO)CC(C)C)S(=O)(=O)N(Cc2ccccc2)[C@H](CO)CC(C)C)cc1 | ? | 7.5 | 267.4% | -87.6* | 7.7% | -17.0%
